Test results from PubChem BioAssay AID1159580 (chemical genetic matrix, 2015).
Screen size: about 5,500 compounds; about 2,000 (36%) were called active. About 18% were inconclusive and are not listed. Rule as the data show it: active = normalized growth mostly below about 0.91 (no sharp cut-off); inconclusive = no clear call, values can overlap the other calls; inactive = mostly above about 0.92. This is one part of the list.

Test: chemical genetic growth profiling, strain panel (AID 1159580);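 also: tested at 20 µM; growth read once vehicle control cultures reached saturation at 30 °C; 1 = growth at the plate median or of vehicle wells; lower values mean less growth of the strain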
Conditions: growth OD

Measured: normalized growth

NC1C[C@H]1c1ccccc1 (some centres not stated)
inactive: S. cerevisiae deletion strains, locus YJR075W, strain HOC1, hits give low values 0.998 | S. cerevisiae deletion strains, locus YKL009W, strain mrt4, hits give low values 0.989 | S. cerevisiae deletion strains, locus YKL068W, hits give low values 0.992 | S. cerevisiae deletion strains, locus YKL085W, strain MDH1 (second series), hits give low values 0.987 | S. cerevisiae deletion strains, locus YKL085W, strain MDH1, hits give low values 0.987 | S. cerevisiae deletion strains, locus YKL160W, strain elf1, hits give low values 0.964 | S. cerevisiae deletion strains, locus YKL190W, strain CNB1, hits give low values 1.01 | S. cerevisiae deletion strains, locus YKR001C, strain vps1, hits give low values 0.98 | S. cerevisiae deletion strains, locus YKR026C, strain gcn3, hits give low values 0.984 | S. cerevisiae deletion strains, locus YKR091W, strain srl3, hits give low values 0.979 | S. cerevisiae deletion strains, locus YLL001W, strain dnm1, hits give low values 0.977 | S. cerevisiae deletion strains, locus YLL026W, hits give low values 0.996 | S. cerevisiae deletion strains, locus YLL041C, strain sdh2, hits give low values 1 | S. cerevisiae deletion strains, locus YLR027C, strain aat2, hits give low values 0.987 | S. cerevisiae deletion strains, locus YLR039C, strain RIC1, hits give low values 1.01 | S. cerevisiae deletion strains, locus YLR058C, strain SHM2, hits give low values 1.01 | S. cerevisiae deletion strains, locus YLR102C, strain apc9, hits give low values 0.985 | S. cerevisiae deletion strains, locus YLR113W, strain HOG1, hits give low values 0.981 | S. cerevisiae deletion strains, locus YLR221C, strain rsa3, hits give low values 1.01 | S. cerevisiae deletion strains, locus YLR258W, strain gsy2, hits give low values 0.981 | S. cerevisiae deletion strains, locus YLR262C, strain YPT6 (second series), hits give low values 0.974 | S. cerevisiae deletion strains, locus YLR262C, strain YPT6, hits give low values 1.03 | S. cerevisiae deletion strains, locus YLR268W, strain sec22, hits give low values 0.963 | S. cerevisiae deletion strains, locus YLR320W, strain mms22, hits give low values 1.02 | S. cerevisiae deletion strains, locus YLR330W, strain CHS5, hits give low values 1.01 | S. cerevisiae deletion strains, locus YLR342W, strain FKS1 (second series), hits give low values 0.987 | S. cerevisiae deletion strains, locus YLR342W, strain FKS1, hits give low values 0.973 | S. cerevisiae deletion strains, locus YLR357W, strain rsc2, hits give low values 0.939 | S. cerevisiae deletion strains, locus YLR370C, strain arc18, hits give low values 0.989 | S. cerevisiae deletion strains, locus YLR371W, strain rom2, hits give low values 0.972 | S. cerevisiae deletion strains, locus YLR384C, strain iki3, hits give low values 0.989 | S. cerevisiae deletion strains, locus YLR418C, strain cdc73, hits give low values 0.962 | S. cerevisiae deletion strains, locus YML016C, strain PPZ1, hits give low values 1.01 | S. cerevisiae deletion strains, locus YML032C, strain rad52, hits give low values 0.985 | S. cerevisiae deletion strains, locus YML120C, strain ndi1, hits give low values 1.01 | S. cerevisiae deletion strains, locus YML124C, strain tub3, hits give low values 0.987 | S. cerevisiae deletion strains, locus YMR058W, strain fet3, hits give low values 1 | S. cerevisiae deletion strains, locus YMR078C, strain ctf18, hits give low values 0.981 | S. cerevisiae deletion strains, locus YMR125W, strain sto1, hits give low values 0.939 | S. cerevisiae deletion strains, locus YMR129W, hits give low values 0.998 | S. cerevisiae deletion strains, locus YMR205C, strain PFK2, hits give low values 1.02 | S. cerevisiae deletion strains, locus YMR223W, strain ubp8, hits give low values 0.98 | S. cerevisiae deletion strains, locus YMR231W, strain pep5, hits give low values 0.975 | S. cerevisiae deletion strains, locus YMR263W, strain SAP30, hits give low values 1 | S. cerevisiae deletion strains, locus YMR307W, strain GAS1, hits give low values 0.945 | S. cerevisiae deletion strains, locus YNL067W, strain RPL9B, hits give low values 1.01 | S. cerevisiae deletion strains, locus YNL071W, strain lat1, hits give low values 0.984 | S. cerevisiae deletion strains, locus YNL128W, strain TEP1, hits give low values 1.02 | S. cerevisiae deletion strains, locus YNL153C, strain GIM3, hits give low values 0.989 | S. cerevisiae deletion strains, locus YNL183C, strain NPR1, hits give low values 0.933 | S. cerevisiae deletion strains, locus YNL209W, strain ssb2, hits give low values 0.977 | S. cerevisiae deletion strains, locus YNL233W, strain BNI4, hits give low values 0.993 | S. cerevisiae deletion strains, locus YNL248C, strain rpa49, hits give low values 0.929 | S. cerevisiae deletion strains, locus YNL250W, strain rad50, hits give low values 0.973 | S. cerevisiae deletion strains, locus YNL271C, strain bni1, hits give low values 0.987 | S. cerevisiae deletion strains, locus YNL298W, strain CLA4, hits give low values 0.987 | S. cerevisiae deletion strains, locus YNL307C, strain MCK1, hits give low values 0.988 | S. cerevisiae deletion strains, locus YNL322C, strain KRE1 (second series), hits give low values 0.98 | S. cerevisiae deletion strains, locus YNL322C, strain KRE1, hits give low values 1.01 | S. cerevisiae deletion strains, locus YNR049C, strain mso1, hits give low values 0.989 | S. cerevisiae deletion strains, locus YNR052C, strain pop2, hits give low values 0.995 | S. cerevisiae deletion strains, locus YOL006C, strain TOP1, hits give low values 1.05 | S. cerevisiae deletion strains, locus YOL012C, strain htz1 0.845 | S. cerevisiae deletion strains, locus YOL147C, strain pex11, hits give low values 0.983 | S. cerevisiae deletion strains, locus YOR001W, strain rrp6, hits give low values 1.02 | S. cerevisiae deletion strains, locus YOR061W, strain CKA2, hits give low values 1.01 | S. cerevisiae deletion strains, locus YOR069W, strain VPS5, hits give low values 1.01 | S. cerevisiae deletion strains, locus YOR070C, strain gyp1, hits give low values 0.992 | S. cerevisiae deletion strains, locus YOR080W, strain dia2, hits give low values 0.993 | S. cerevisiae deletion strains, locus YOR083W, strain WHI5, hits give low values 0.934 | S. cerevisiae deletion strains, locus YOR106W, strain vam3, hits give low values 0.99 | S. cerevisiae deletion strains, locus YOR136W, strain idh2, hits give low values 0.982 | S. cerevisiae deletion strains, locus YOR144C, strain elg1, hits give low values 0.988 | S. cerevisiae deletion strains, locus YOR184W, strain ser1, hits give low values 0.994 | S. cerevisiae deletion strains, locus YOR231W, strain MKK1, hits give low values 0.986 | S. cerevisiae deletion strains, locus YOR265W, strain rbl2, hits give low values 0.99 | S. cerevisiae deletion strains, locus YOR270C, strain vph1, hits give low values 0.997 | S. cerevisiae deletion strains, locus YOR290C, strain snf2, hits give low values 0.964 | S. cerevisiae deletion strains, locus YOR316C, strain cot1, hits give low values 0.988 | S. cerevisiae deletion strains, locus YPL051W, strain arl3, hits give low values 0.983 | S. cerevisiae deletion strains, locus YPL055C, strain LGE1, hits give low values 1 | S. cerevisiae deletion strains, locus YPL078C, strain atp4, hits give low values 0.975 | S. cerevisiae deletion strains, locus YPL106C, strain sse1, hits give low values 0.961 | S. cerevisiae deletion strains, locus YPL240C, strain hsp82, hits give low values 1.02 | S. cerevisiae deletion strains, locus YPL241C, strain CIN2, hits give low values 1 | S. cerevisiae deletion strains, locus YPL256C, strain CLN2, hits give low values 0.956 | S. cerevisiae deletion strains, locus YPR119W, strain clb2, hits give low values 0.991 | S. cerevisiae deletion strains, locus YPR141C, strain kar3, hits give low values 0.981 | S. cerevisiae deletion strains, locus YPR163C, strain tif3, hits give low values 0.983 | S. cerevisiae deletion strains, locus YPR167C, strain met16, hits give low values 0.984 | S. cerevisiae deletion strains, strain wtn01, hits give low values 0.964 | S. cerevisiae strains, strain wild type, hits give low values 1.01
